Data as given in PubChem BioAssay.
Calls of active or inactive are those of the source. Unless noted, the rule behind the calls is not given here.

Tests used:
[1] = HepG2 liver cancer cell viability effects, profiling panel, resazurin fluorescence, 24 h, PK04 Diversity Set (AID 1172); conditions: higher = more signal
[2] = basal S. cerevisiae growth modulation, no modifier, primary screen, OD600, strain BY4716, 24 h, basal condition (AID 1173); conditions: OD600, 24 h, higher = more signal, called active from +8 up or from −8 down
[3] = MM1S myeloma cell viability, profiling panel, resazurin fluorescence, basal, 24 h, PK04 Diversity Set (AID 1174); conditions: higher = more signal, called active from +8 up or from −8 down;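 note: MM1S multiple myeloma cell line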
[4] = target: Dihydroorotate dehydrogenase (quinone), mitochondrial (Plasmodium falciparum (isolate 3D7)) (UniProt Q08210); assay: PfDHODH enzyme inhibitors, primary screen, biochemical, C-terminal His tag, absorbance 600 nm (AID 1175); conditions: DCIP absorbance 600 nm, higher = more signal, called active from +8 up or from −8 down;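 note: recombinant parasite enzyme with a five histidine tag at its C terminus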
Dihydroorotate dehydrogenase (quinone), mitochondrial (Plasmodium falciparum (isolate 3D7)), sequence (Q08210 whole entry, looked up): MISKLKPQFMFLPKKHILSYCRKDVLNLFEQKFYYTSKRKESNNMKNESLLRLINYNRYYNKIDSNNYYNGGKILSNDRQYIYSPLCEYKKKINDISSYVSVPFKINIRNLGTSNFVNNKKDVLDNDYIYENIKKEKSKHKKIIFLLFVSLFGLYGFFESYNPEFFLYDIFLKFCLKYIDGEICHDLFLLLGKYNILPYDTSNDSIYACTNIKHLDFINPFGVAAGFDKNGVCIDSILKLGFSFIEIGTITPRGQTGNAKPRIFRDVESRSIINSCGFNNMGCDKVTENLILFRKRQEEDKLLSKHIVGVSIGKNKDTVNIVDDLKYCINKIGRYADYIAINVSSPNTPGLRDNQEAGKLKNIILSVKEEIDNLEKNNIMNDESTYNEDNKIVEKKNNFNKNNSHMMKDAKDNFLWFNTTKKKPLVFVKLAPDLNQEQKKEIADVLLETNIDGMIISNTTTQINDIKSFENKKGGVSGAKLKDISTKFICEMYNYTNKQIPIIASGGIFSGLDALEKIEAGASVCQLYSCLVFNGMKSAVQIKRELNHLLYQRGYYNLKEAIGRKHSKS

[5] = P. aeruginosa biofilm formation inhibitors, primary screen, strain PAO1, LB-PBS medium, absorbance 600 nm (AID 1176); conditions: P. aeruginosa PAO1 growth/biofilm, A600, 12 h; higher = more signal
[6] = S. cerevisiae RM11-1a growth modifiers, primary screen, strain RM11-1a, OD600, basal, 24 h (AID 1177); conditions: OD600, 24 h, higher = more signal, called active from +8 up or from −8 down;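 note: cultures grown under basal conditions with no added stressor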
[7] = E. coli acrAB mutant growth effects, primary screen, E. coli filamentation inducers, strain DRC39, OD650, 24 h (AID 1178); conditions: higher = more signal, called active from +8 up or from −8 down;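 note: growth measured as culture turbidity by optical density at 650 nm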
[8] = E. coli acrAB mutant growth effects, primary screen, E. coli filamentation inducers, strain DRC39, OD650, 48 h (AID 1179);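 note: screen aims at cell division blockers that make cells filament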; conditions: E. coli DRC39 delta-acrAB growth, higher = more signal, called active from +8 up or from −8 down
[9] = RPMI8226 myeloma cell viability, profiling panel, resazurin fluorescence, basal, 24 h, PK04 Diversity Set (AID 1180); conditions: higher = more signal;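 note: RPMI8826 multiple myeloma cell line at 5000 cells per well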
[10] = target: E3 ubiquitin-protein ligase XIAP (Homo sapiens) (UniProt P98170); assay: XIAP binders, primary screen, biophysical, small-molecule microarray, fluorescence 635 nm (AID 1181); conditions: small-molecule microarray binding, higher = more signal;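 note: score merges 667 nm emission and signal to noise over triplicate slides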
E3 ubiquitin-protein ligase XIAP (Homo sapiens), sequence (P98170 whole entry, looked up): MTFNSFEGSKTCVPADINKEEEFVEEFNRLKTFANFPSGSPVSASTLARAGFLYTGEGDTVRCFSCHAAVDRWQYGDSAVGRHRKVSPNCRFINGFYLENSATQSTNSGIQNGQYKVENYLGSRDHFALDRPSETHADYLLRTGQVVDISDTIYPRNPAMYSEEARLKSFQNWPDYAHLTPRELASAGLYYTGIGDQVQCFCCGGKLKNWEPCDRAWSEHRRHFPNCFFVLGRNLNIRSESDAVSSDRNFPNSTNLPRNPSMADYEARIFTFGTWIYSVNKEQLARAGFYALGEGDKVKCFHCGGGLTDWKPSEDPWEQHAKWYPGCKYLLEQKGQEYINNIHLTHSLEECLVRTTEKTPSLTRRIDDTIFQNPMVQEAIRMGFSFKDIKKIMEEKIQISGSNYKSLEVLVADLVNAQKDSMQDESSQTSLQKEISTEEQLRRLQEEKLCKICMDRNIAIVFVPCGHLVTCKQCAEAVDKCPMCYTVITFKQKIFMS

[11] = test system: XIP peptide (Xip251-270) binding; assay: small-molecule binders of XIP peptide, primary screen, biochemical, small-molecule microarray, fluorescence 635/667 nm, 0.1 µg/mL protein (AID 1182); conditions: fluorescent protein binding, 635 nm, higher = more signal, called active from +8 up or from −8 down
XIP peptide (Xip251-270) = assay: small-molecule binders of XIP peptide, primary screen, biochemical, small-molecule microarray, fluorescence 635/667 nm, 0.5 µg/mL protein (AID 1183); conditions: small-molecule microarray binding, fluorescence 635 nm; higher = more signal
[12] = Plasmodium falciparum growth inhibition, primary screen, strain 3D7, DAPI fluorescence, 100 nL (AID 1184);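 note: parasites grown inside human red blood cells in medium with human serum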; conditions: P. falciparum 3D7 growth, 3 d, higher = more signal
[13] = target: Homeobox protein Hox-A13 (Mus musculus) (UniProt Q62424); assay: inhibitors of HoxA13-DNA binding, primary screen, biochemical, fluorescence polarization, labeled oligonucleotide (AID 1185); conditions: 15 min, higher = more signal, called active from +8 up or from −8 down
Homeobox protein Hox-A13 (Mus musculus), sequence (Q62424 whole entry, looked up): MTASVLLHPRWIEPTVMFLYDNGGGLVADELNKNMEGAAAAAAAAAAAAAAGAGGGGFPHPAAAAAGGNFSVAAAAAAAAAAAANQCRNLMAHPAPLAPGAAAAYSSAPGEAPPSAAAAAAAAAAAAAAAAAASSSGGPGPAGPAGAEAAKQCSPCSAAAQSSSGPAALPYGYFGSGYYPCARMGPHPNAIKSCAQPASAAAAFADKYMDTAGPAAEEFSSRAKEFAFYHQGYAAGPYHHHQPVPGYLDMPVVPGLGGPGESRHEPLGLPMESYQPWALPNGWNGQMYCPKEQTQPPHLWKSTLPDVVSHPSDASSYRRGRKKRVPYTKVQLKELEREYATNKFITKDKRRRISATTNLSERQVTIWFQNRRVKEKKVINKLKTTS

[14] = inhibitors of hydroxyurea-induced Chk1 phosphorylation, primary screen, imaging, HeLa, phospho-Chk1 antibody, percent positive cells (AID 1186); conditions: hydroxyurea-induced phospho-Chk1 immunofluorescence imaging, higher = more signal
[15] = inhibitors of hydroxyurea-induced Chk1 phosphorylation, primary screen, imaging, HeLa, phospho-Chk1 nuclear intensity (AID 1187); conditions: hydroxyurea-induced phospho-Chk1 immunofluorescence imaging, higher = more signal

SMILES | z-score [1] | z-score [2] | z-score [3] | composite z-score [4] | z-score [5] | z-score [6] | z-score [7] | z-score [8] | z-score [9] | composite z-score [10] | composite z-score [11] | composite z-score (XIP peptide (Xip251-270)) | z-score [12] | z-score [13] | z-score [14] | z-score [15]
COCC(=C=CC[C@@H](O)c1ccc(OCCO)cc1)C[C@@H](O)COCc1ccccc1 | 0.948 | -0.81 (inactive) | 0.891 (inactive) | -2.32 (inactive) | 0.801 (inactive) | -1.31 (inactive) | 0.789 (inactive) | 0.859 (inactive) | 0.804 | 0.24 | 0.705 (inactive) | 0.181 | -2.96 | -4.15 (inactive) | -0.252 (inactive) | 0.483 (inactive)
C=C(COC)C(=O)CC[C@@H](OC(=O)c1cccnc1)c1cccc(OCCO)c1 | 0.312 | 0.798 (inactive) | -0.857 (inactive) | -0.289 (inactive) | 0.543 (inactive) | 0.544 (inactive) | 1.16 (inactive) | 0.927 (inactive) | -2.55 | -0.162 | -0.209 (inactive) | 0.617 | -2.53 | -4.51 (inactive) | -0.494 (inactive) | 2.22 (inactive)
C=CCC(OC(C)=O)[C@@H]1[C@@H](N(Cc2ccc(-c3cccc(C(F)(F)F)c3)o2)C(=O)Cc2ccc(OC)cc2)c2cc(OCCCO)ccc2N1C(=O)c1ccc2ccccc2n1 (some centres undefined) | -0.777 | -0.791 (inactive) | 0.271 (inactive) | -0.0941 (inactive) | -0.817 (inactive) | -0.188 (inactive) | -0.267 (inactive) | -0.446 (inactive) | 0.0494 | 0.36 | -0.155 (inactive) | -0.118 | -2.2 | -2.25 (inactive) | 0.401 (inactive) | 0.966 (inactive)
CN(C)C(=O)[C@@]1(CCS(=O)(=O)c2ccccc2)N=C(c2ccc(OCCCO)cc2)O[C@H]1c1ccccc1N=[N+]=[N-] | -0.679 | 0.135 (inactive) | -0.517 (inactive) | -0.926 (inactive) | -0.0558 (inactive) | -0.241 (inactive) | -0.068 (inactive) | 0.0077 (inactive) | -1.68 | -0.0676 | 0.266 (inactive) | 0.723 | -2.56 | -5.61 (inactive) | -0.268 (inactive) | -0.701 (inactive)
C[N+](C)(C)CCCCCCNC(=O)[C@H]1C[C@H]2C(=O)NCC(=O)N2[C@H]1c1cccc(OCCO)c1 | 0.547 | -0.316 (inactive) | -0.0342 (inactive) | -0.97 (inactive) | -0.0743 (inactive) | 0.254 (inactive) | -0.129 (inactive) | -0.285 (inactive) | -0.252 | 0.0402 | 1.32 (inactive) | 0.695 | 0.138 | -3.97 (inactive) | 0.145 (inactive) | 0.136 (inactive)
CCCC[C@@H]1C[C@H]1[C@@H](NC(=O)Cc1ccccc1)c1ccc(Cl)cc1 | 1.95 | 0.0658 (inactive) | 0.625 (inactive) | -1.36 (inactive) | 0.33 (inactive) | 0.335 (inactive) | -0.704 (inactive) | -0.162 (inactive) | -4.68 | -0.0103 | 0.155 (inactive) | 0.503 | -0.0042 | -2.08 (inactive) | -0.114 (inactive) | -0.588 (inactive)
COc1ccc([Si](C)(C)[C@H]2[C@H](CC(=O)N3Cc4ccccc4C[C@H]3CO)O[C@@]3(C(=O)N(Cc4cccc(N5C(=O)c6cccc7cccc5c67)c4)c4ccccc43)[C@@H]2C)cc1 | -0.539 | -0.563 (inactive) | -2.76 (inactive) | -1.88 (inactive) | 1.49 (inactive) | 1.95 (inactive) | 0.643 (inactive) | 0.209 (inactive) | -2 | 0.0153 | 0.14 (inactive) | 0.802 | -2.45 | -2.56 (inactive) | -0.887 (inactive) | -0.153 (inactive)
CC[C@H](C)C(=O)O[C@H]1CC[C@]2(C)C3=C(CCC2C1(C)C)[C@]1(C)CC[C@H]([C@H](C)CCCC(C)C)[C@@]1(C)CC3 (some centres undefined) | 1.06 | 0.31 (inactive) | 0.0978 (inactive) | 0.454 (inactive) | -0.283 (inactive) | 0.295 (inactive) | 2.06 (inactive) | 1.47 (inactive) | 1.09 | -0.304 | 0.146 (inactive) | -0.273 | 0.231 | -1.34 (inactive) | -0.719 (inactive) | -0.829 (inactive)
COc1ccc(C#Cc2ccc3c(c2)[C@]2(C(=O)N3)[C@H](c3ccc(OCCO)cc3)N3[C@H](c4ccccc4)[C@H](c4ccccc4)OC(=O)[C@H]3[C@@H]2C(=O)O)cc1 | 1.24 | 1.85 (inactive) | -0.103 (inactive) | -12.9 (active) | 2.25 (inactive) | 1.73 (inactive) | 1.22 (inactive) | 0.0805 (inactive) | 0.149 | 0.158 | -0.436 (inactive) | 0.327 | -1.31 | -5.36 (inactive) | 0.36 (inactive) | 0.273 (inactive)
